The list is not random: actives were taken first. Their share in the collection is about 1.6%.
dFosB act-1: enhances mouse delta FosB homodimer DNA binding | purified delta FosB, TAMRA-CDK5 oligo fluorescence polarization; percent of positive-control signal above neutral wells | P13346 | activation, % at 25 µM | AID 493131 | 0.99% of 340,000 active;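 active = mean activation above about 17%, with every replicate also reaching it, limit read from the data, passing the limit was not always enough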
Target sequence (P13346 whole entry, looked up): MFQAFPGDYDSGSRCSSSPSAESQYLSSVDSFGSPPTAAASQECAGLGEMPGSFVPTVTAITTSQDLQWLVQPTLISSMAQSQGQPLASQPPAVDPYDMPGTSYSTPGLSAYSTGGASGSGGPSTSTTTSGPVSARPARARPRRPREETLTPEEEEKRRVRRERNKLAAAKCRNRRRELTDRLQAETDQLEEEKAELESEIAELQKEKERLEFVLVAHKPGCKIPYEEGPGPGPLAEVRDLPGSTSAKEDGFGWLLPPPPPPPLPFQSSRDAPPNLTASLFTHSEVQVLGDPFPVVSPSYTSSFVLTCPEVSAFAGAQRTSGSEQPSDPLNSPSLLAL
DYRK1A inh: inhibitors of rat Dyrk1A kinase; 0.43% of 310,000 active; AID 504441; Q63470; inhibition, % at 12.5 µM; ADP-Glo luminescence, NFATc1 peptide; in the data active = inhibition above about 50%;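 also: plate controls were vehicle with enzyme for no effect and no enzyme for full effect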
Bfl-1 A1 inh: inhibitors of the anti-apoptotic protein A1, read as caspase activation; MEF A1-2A-BIM cells, Caspase-Glo 3/7 luminescence, 3 h; percent of clofoctol response, vehicle zero; caspase activation, % (test concentration not listed); 0.066% of 330,000 active;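 active = over half of replicate activation scores above 10%, or exactly half above 10 with the replicate mean above 10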
B2AR ag: agonists of human beta-2 adrenergic receptor inducing internalization | P07550 | Am2.2-beta2AR cells, FAP receptor internalization, flow cytometry | response, % (no concentration beside the values) | 0.43% of 340,000 active;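 active = response above a set limit, near 3 SD of response in nonfluorescent compounds, cut at about 42% in these data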
dFosB act-2: activators of mouse delta FosB homodimer DNA binding; 2,400 tested, under 10 active; shares compounds with dFosB act-1; AID 588690; activation, % at 24.9 µM; purified delta FosB, TAMRA-CDK5 oligo fluorescence polarization; normalised: neutral wells 0, positive control 100;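 active = highest replicate activation at or above 34% and every replicate reaching that threshold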;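 also: higher polarization means more probe DNA bound by delta FosB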
An asterisk follows results filed as active; ? = inconclusive; nt = no result given.

SMILES	dFosB act-1	DYRK1A inh	Bfl-1 A1 inh	B2AR ag	dFosB act-2
Cc1cc(C(=O)N/N=C/c2ccc(-c3cccc([N+](=O)[O-])c3)o2)n[nH]1	33.2*	2.8	0.8	2.9	0.2
O=C(Nc1ncc2c(n1)CC(c1ccccc1)CC2=O)c1ccco1 (stereo not drawn)	-13.7	6.4	0.3	-18.1	nt
C[C@H]1CN([C@@H](C)CO)C(=O)c2cc(NC(=O)Nc3cccc4ccccc34)ccc2O[C@@H]1CN(C)Cc1ccc(-c2ccccc2)cc1	37.9*	nt	0.5	5.3	1.1
COc1ccc(NC(=O)Nc2ccccc2F)cc1	-5.9	0.4	-7.8	9.0	nt
CC(C)C[C@@H](CN1CCCC1CN1C(=S)NC[C@@H]1Cc1ccc(O)cc1)N1C[C@H](Cc2ccc(O)cc2)N(CC2CCCCCC2)C1=S (stereo partly drawn)	21.2*	nt	nt	10.8	2.5
CCn1c(SCc2cccc(OC)c2)nc2ccccc2c1=O	-7.3	-6.9	0.5	0.6	nt
COc1ccc(C(=O)Sc2ccc(Cl)cc2)cc1OC	20.7*	-0.6	3.2	1.5	-2.2
Nc1ccccc1SC1CC(=O)N(c2ccc3c(c2)OCCO3)C1=O (stereo not drawn)	15.1	-4.7	1.6	3.2	nt
O=C(Nc1ccc(Cl)cc1)Nc1nc(-c2sccc2Br)cs1	27.1*	-3.2	-1.3	1.4	3.0
CC1=C(C(=O)OCc2ccc3c(c2)OCO3)C(c2ccccc2OCc2ccccc2)NC(=O)N1 (stereo not drawn)	-11.9	12.2	0.8	-4.0	nt
COC(=O)[C@@]1(Cc2ccccc2)[C@H]2C(=O)N(Cc3ccccc3)C(=O)[C@H]2[C@H]2CN=C(SCC3CC3)N21	-20.3	-3.7	nt	-2.6	nt
Cn1cc(/C=N/NC(=O)c2ccccc2O)c2ccccc21	-2.8	nt	-0.5	0.3	nt
Cc1ccc(-c2csc(/C=C3\SC(C)C(=O)N3CC(=O)Nc3ccccc3F)n2)cc1 (stereo not drawn)	18.0*	0.0	-0.1	8.3	-0.3
O=C(N/N=C/c1ccccc1C(F)(F)F)c1ccc2nc[nH]c2c1	-21.5	8.1	1.0	5.9	nt
Cc1ccc(OCC(=O)NNC(=O)Nc2ccc(Cl)cc2)c(Br)c1	23.0*	-0.1	-0.4	-1.2	0.7
CCc1nnc2n1N=C(c1ccc(-c3cc(Cl)ccc3Cl)o1)CS2	29.6*	2.2	0.8	2.4	-1.0
CN(CC(=O)Nc1ccccc1Br)C(=O)C1CCN(C(=O)c2ccc(Cl)cc2)CC1	-1.5	-2.6	1.1	-0.5	nt
COc1ccc(C(C)NC(=O)CC23CC4CC(CC(C4)C2)C3)cc1 (stereo not drawn)	-8.6	10.6	-1.4	-3.9	nt
Cc1ccc(NC(=O)CSc2nc3nc(C)cc(C)c3c(=O)[nH]2)cc1	22.1*	-4.1	-0.3	-4.3	3.8
CCc1nccn1CCC(=O)N1CCCC(N2CCN(c3cccc(Cl)c3)CC2)C1 (stereo not drawn)	3.9	-0.6	0.5	-3.6	nt
Cc1ccc(NC(=O)Cn2c(=O)c3cccn3c3ccccc32)c(C)c1	45.7*	-5.9	-1.2	-8.3	6.4
O=C(NCc1ccco1)c1ccc2c(=O)n(-c3ccccc3)c(=O)n(Cc3cccc(F)c3)c2c1	47.4*	5.1	0.4	6.7	-0.8
NC(=O)Nc1ccc(C(=O)OCC(=O)Nc2sccc2C(N)=O)cc1	17.2*	-3.0	nt	-0.7	-7.0
O=C(c1ccc2n[nH]nc2c1)N1CCN(c2ccc(C(F)(F)F)cn2)CC1	-3.9	3.8	0.9	6.2	nt
Cc1cc(=O)n2nc(N3CCC(C(=O)NCc4cccc(Br)c4)CC3)sc2n1	-20.1	-3.5	0.8	0.8	nt
SMILES	dFosB act-1	DYRK1A inh	Bfl-1 A1 inh	B2AR ag	dFosB act-2
CCOC(=O)c1c(CNCCN(CC)CC)n(C)c2cc(Br)c(OC)cc12	23.9*	1.0	0.3	23.4	?
O=C(N/N=C/c1ccncc1)c1cccc(S(=O)(=O)Nc2ccc(Cl)cc2)c1	45.4*	0.0	0.9	-0.9	-0.5
CCN(CC)CCN(C(=O)c1ccc2c(c1)OCCO2)c1nc2cc3c(cc2s1)OCO3	2.9	-3.3	-0.8	-3.0	nt
COc1ccc(-n2nc(C(=O)Nc3ccc(OC)c(OC)c3)c3c4ccccc4n(C)c3c2=O)cc1	27.4*	1.5	-0.3	15.2	1.5
CC(=O)Nc1ccc(S(=O)(=O)N(C)CC(=O)OC2CCCCC2=O)cc1 (stereo not drawn)	-3.7	1.9	-0.4	3.5	nt
O=C(N/N=C/c1cccnc1)c1cc2c(ccc3ccccc32)o1	32.0*	13.2	-0.4	-0.4	-2.2
COc1ccc(CCN2C(=NC(=O)CC(C)C)SC3CS(=O)(=O)CC32)cc1OC (stereo not drawn)	-0.7	nt	0.6	-1.2	nt
COc1cccc(NC(=S)N2CCc3cc(OC)c(OC)cc3C2COc2ccc3c(C)cc(=O)oc3c2)c1 (stereo not drawn)	65.2*	-5.0	-0.1	2.0	1.1
CN(C)CCN(C(=O)c1ccc2ccccc2c1)c1nc2c(F)cc(F)cc2s1	35.7*	nt	0.6	-6.4	6.6
CC(C)c1ccc(NC(=O)[C@H](NC(=O)[C@@H]2Cc3ccccc3CN2)c2ccccc2)cc1	56.5*	-4.3	0.9	3.1	4.8
CS(=O)(=O)Cc1cccc(C(=O)NN(c2ccccc2)c2ccccc2)c1	-17.1	-1.2	0.9	9.5	nt
COc1ccc(CCNC(=O)CC(=O)N/N=C/c2ccc(Br)cc2)cc1OC	7.7	3.7	-0.6	4.3	nt
CCOC(=O)c1sc(/S(C)=N\S(=O)(=O)c2cccc(Cl)c2)c2c1CCC=C2 (stereo not drawn)	-7.2	9.9	0.4	5.0	nt
CN1CCN(c2nc(Nc3ccc(F)cc3)nc(Nc3ccc(F)cc3)n2)CC1	39.8*	0.0	0.4	15.6	-1.5
C=CCn1c(=NC(=O)c2cc(Cl)sc2Cl)sc2cc(S(N)(=O)=O)ccc21	25.4*	2.9	-0.3	-3.5	3.5
CCOC(=O)Nc1cccc(OCC(=O)Nc2ccc3c(c2)CCC3)c1	23.0*	nt	-0.7	-12.9	-1.1
COC(=O)c1ccc2c(=O)n(Cc3ccco3)c(SCC(=O)Nc3cc(C)on3)nc2c1	24.7*	-3.8	0.2	-2.1	-0.1
O=C(N/N=C/c1cccnc1)c1cccc(NC(=O)c2cccc(Br)c2)c1	45.1*	2.5	0.2	22.7	-0.8
Cc1cc(NC(=O)COC(=O)c2oc3c(ccc4ccccc43)c2C)no1	-7.0	1.3	?	6.0	nt
CCc1ccc(Nc2cc(C)nc3ncnn23)cc1	-6.0	12.9	1.6	7.5	nt
Cc1nc(N)nc(N(C)c2ccccc2)c1Br	-2.7	-2.1	nt	-3.1	nt
Cc1oc(-c2ccccc2Cl)nc1CS(=O)(=O)CC(=O)NC1CCCC1	-1.7	-0.8	1.9	0.4	nt
